Experimental data taken from PubChem BioAssay (NCATS).
Results filed as inconclusive are left out. Entries that show only a call come without a potency. Activity calls are given as the source filed them. Calls follow the shape of the dose curve; as a rule, active = well fitted inhibition curve with a large enough effect; inconclusive = small, poorly fitted or top-dose-only effect; inactive = flat fitted curve, though single readings scatter.

Test system: Zika virus NS2B-NS3 protease
Test: Primary screen GU AMC qHTS for Zika virus inhibitors (AID 1347154); also: nearly all actives have a fitted effect of over 70% in size
Conditions: Zika NS2B-NS3 unlinked protease, AMC fluorogenic substrate; series mostly up to 54.1 µM
In short: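 Unlinked Zika NS2B hydrophilic domain–NS3 protease complex at 25 nM in 10 mM Tris-HCl pH 8.0, 0.01% Tween 20, with an AMC peptide substrate. Fluorescence change (340/450 nm) over 15 min at room temperature, normalized to controls, fitted to 4-parameter Hill.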

SMILES	Potency	activity change, negative = inhibition
NC(CS)C(=O)O (stereo not drawn)	inactive	–
O=C1OCCN1/N=C/c1ccc([N+](=O)[O-])o1	inactive	–
Nc1ccc(/C=C/c2ccc(N)cc2S(=O)(=O)O)c(S(=O)(=O)O)c1	–	-4.58% [at 0.59 µM] (inactive)
CCCCCCC[N+](CC)(CC)CCCCc1ccc(Cl)cc1	inactive	–
CCC(=O)c1c(O)cc(O)cc1O	inactive	–
CC(Cc1cccc(C(F)(F)F)c1)NCCOC(=O)c1ccccc1 (stereo not drawn)	inactive	–
Cc1c(C)n(Cc2ccccc2)c2ccc(C(=O)OCCN(C)C)cc12	inactive	–
COc1cc(N)c(Cl)cc1C(=O)NC1CCN(CCCOc2ccc(F)cc2)CC1OC (stereo not drawn)	inactive	–
OCc1ccccc1O	inactive	–
C[C@H](CCC(=O)O)[C@H]1CC[C@H]2[C@@H]3C(=O)C[C@@H]4CC(=O)CC[C@]4(C)[C@H]3CC(=O)[C@]12C	inactive	–
O=C1c2ccccc2C(=O)C1c1ccccc1	inactive	–
OC(CCN1CCCCC1)(c1ccccc1)c1ccccc1	inactive	–
CCN1CCN(c2cc3c(cc2F)c(=O)c(C(=O)O)cn3C2CC2)CC1	inactive	–
CN(C)/N=N/c1nc[nH]c1C(N)=O	inactive	–
O=C(CCCN1CCC(O)(c2ccc(Br)cc2)CC1)c1ccc(F)cc1	inactive	–
C[C@H](O)C(=O)Nc1c(I)c(C(=O)NC(CO)CO)c(I)c(C(=O)NC(CO)CO)c1I	inactive	–
CCN1CCC[C@H]1CNC(=O)c1c(OC)ccc(Br)c1OC	inactive	–
CC(=O)OCC(=O)[C@@]12N=C(C)O[C@@H]1C[C@H]1[C@@H]3CCC4=CC(=O)C=C[C@]4(C)[C@H]3[C@@H](O)C[C@@]12C	inactive	–
